Experimental data taken from the supplement of paper PMC10498489.
The whole screen tested about 2,300 compounds, of which about 330 (14%) showed activity. These entries were drawn from the full list. A number with no mark means an inactive call.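 The calls were made as follows: active = median modified Z-score above 1.96; inactive = 1.96 or below.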

system: HepG2 Srxn1-GFP reporter cells (+30 nM CDDO-Me); assay: Srxn1-GFP intensity median modified Z-score relative to plate median; higher = stronger NRF2 / oxidative stress reporter activation, active = hit call of the paper; conditions: 10 µM; exposure time: 24h
How it was run: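 HepG2 Srxn1-GFP BAC reporter cells (20,000 per well, 96-well plates) were co-exposed to an NRF2 activator at 30 nM and compound at 10 μM (≤0.1% DMSO) for 24 h in three replicate plates. After formaldehyde fixation and Hoechst staining, confocal images were analysed per cell for cytoplasmic GFP, excluding images with under 100 cells. The value is the median over replicates of the per-plate modified Z-score of GFP intensity. Scaling used 1.4826 × median absolute deviation.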

First: CC(=O)O[C@H]1CC[C@]2(C)C3CC[C@@]4(C)C(CC5O[C@@]6(CCC(C)CO6)[C@@H](C)C54)C3CC[C@@H]2C1 (some centres not stated) [euspeclibcmpd1531]
Second: C[C@]12CCC(=O)CC1=CC=C1C2CC[C@@]2(C)C1CC[C@@]21CCC(=O)O1 (some centres not stated) [euspeclibcmpd726]
The “Srxn1-GFP intensity median modified Z-score” value of the first is lower: -0.369 for the first, 0.642 for the second.

Going from `O=S(=O)(c1ccc(Cl)nc1)N(CC1CCCO1)C1CCSC1` (configuration not stated) to `CC(=O)c1ccc(S(=O)(=O)CC(=O)NC2CCCC2)cc1`, the “Srxn1-GFP intensity median modified Z-score” value rises from 1.21 to 1.37.

Compared with `Cc1c(C)c(O)c(C(=CCCCCC(=O)O)c2ccccc2)c(C)c1O` [euspeclibcmpd470], `O=C(c1ccccc1)c1ccc(Cl)cc1O` is higher in “Srxn1-GFP intensity median modified Z-score” value: -0.366 for the first, 1.14 for the second.

Compared with `CN1C2CC[C@H]1C[C@@H](OC(=O)C(O)c1ccccc1)C2` (some centres not stated) [euspeclibcmpd2075], `CCN(CC)CCOC(=O)C(c1ccccc1)C1CCCCC1` (configuration not stated) [euspeclibcmpd1055] is higher in “Srxn1-GFP intensity median modified Z-score” value: 0.0546 for the first, 0.0961 for the second.

Going from `CCN(CC)CCOCCOC(=O)C1(c2ccccc2)CCCC1` [euspeclibcmpd389] to `O=C(O)C1[C@H]2C[C@H]3c4[nH]c5ccccc5c4CCN3C[C@@H]2CC[C@@H]1O` (some centres not stated) [euspeclibcmpd1655], the “Srxn1-GFP intensity median modified Z-score” value falls from -0.0174 to -0.233.

Going from `NC(=O)C1CCCN1C(=O)C(Cc1c[nH]cn1)NC(O)c1ccc(O)[nH]1` (configuration not stated) [euspeclibcmpd919] to `NC(Cc1ccc(O)c(O)c1)C(=O)O` (configuration not stated) [euspeclibcmpd949], the “Srxn1-GFP intensity median modified Z-score” value falls from 0.145 to -1.39.

Compared with `COc1ccccc1O` [euspeclibcmpd1265], `Oc1cccc2[nH]ccc12` [euspeclibcmpd2031] is lower in “Srxn1-GFP intensity median modified Z-score” value: -0.0107 for the first, -0.358 for the second.

Compared with `COc1cc(O)cc(OC)c1OC` [euspeclibcmpd1601], `COc1c(O)cc(O)cc1O` [euspeclibcmpd1393] is lower in “Srxn1-GFP intensity median modified Z-score” value: -0.369 for the first, -0.431 for the second.

First: N=C(N)NCCCC(N)C(=O)O (configuration not stated) [euspeclibcmpd695]
Second: C[C@](N)(Cc1ccc(O)c(O)c1)C(=O)O [euspeclibcmpd194]
The “Srxn1-GFP intensity median modified Z-score” value of the first is higher: -0.363 for the first, -0.447 for the second.

Compared with `CC(C)N=c1nccc[nH]1` [euspeclibcmpd1194], `N=c1nc(-c2cc(Cl)ccc2Cl)[nH]c(=N)[nH]1` [euspeclibcmpd1188] is higher in “Srxn1-GFP intensity median modified Z-score” value: -0.779 for the first, 0.145 for the second.

First: NC[C@H]1O[C@H](O[C@H]2C(O[C@@H]3O[C@H](CO)[C@@H](O)[C@H]3O)[C@@H](O)[C@H](N)C[C@@H]2N)[C@H](N)[C@@H](O)[C@@H]1O (some centres not stated) [euspeclibcmpd1069]
Second: C[C@H]1O[C@H](OC[C@@H]2O[C@H](Oc3c(-c4ccc(OCCO)c(OCCO)c4)oc4cc(OCCO)cc(O)c4c3=O)[C@@H](O)[C@H](O)[C@H]2O)[C@@H](O)[C@@H](O)[C@@H]1O [euspeclibcmpd1205]
The “Srxn1-GFP intensity median modified Z-score” value of the first is higher: -0.384 for the first, -0.542 for the second.

First: CCOc1ccc(C(=O)c2ccc(OC)c(O)c2O)cc1 [euspeclibcmpd1975]
Second: CCOc1cc2c(cc1/C=C/C(=O)N(C)C(C)c1ccc(-n3cncn3)cc1)OC(C)C2 (configuration not stated)
The “Srxn1-GFP intensity median modified Z-score” value of the first is lower: -0.333 for the first, 0.413 for the second.

Going from `CCO[C@@]1(C)C[C@H]1NC(=O)N[C@@H]1C[C@@H]1C(F)F` to `CCC[C@@H]1C[C@@H](C(=O)N[C@@H]([C@H]2O[C@H](SC)[C@H](O)[C@@H](O)[C@H]2O)[C@@H](C)O)N(C)C1`, the “Srxn1-GFP intensity median modified Z-score” value rises from 0.985 to 1.1.

Compared with `CC1C(=NC(=O)C(NOC(C)(C)C(=O)O)c2csc(=N)[nH]2)C(=O)N1S(=O)(=O)O` (configuration not stated) [euspeclibcmpd708], `CCN(C(=O)COC(=O)C1=NNC(=O)CC1)C1CCS(=O)(=O)C1` (configuration not stated) is higher in “Srxn1-GFP intensity median modified Z-score” value: -0.0945 for the first, 1.01 for the second.

First: Cc1ccc2c(Cl)cc(Cl)c(O)c2n1 [euspeclibcmpd1014]
Second: NCCc1ccc(O)c(O)c1 [euspeclibcmpd2150]
The “Srxn1-GFP intensity median modified Z-score” value of the first is higher: -0.191 for the first, -1.01 for the second.

First: CO[C@@H]1[C@@H](OC(N)=O)[C@@H](O)[C@H](Oc2ccc3c(=O)c(NC(=O)c4ccc(O)c(CC=C(C)C)c4)c(O)oc3c2C)OC1(C)C [euspeclibcmpd2334]
Second: CCC(C)CCCCC(=O)NC(CCN)C(=O)NC(C(=O)NC(CCN)C(=O)NC1CCNC(=O)C(C(C)O)NC(=O)C(CCN)NC(=O)C(CCN)NC(=O)C(CC(C)C)NC(=O)C(Cc2ccccc2)NC(=O)C(CCN)NC1=O)C(C)O (configuration not stated) [euspeclibcmpd239]
The “Srxn1-GFP intensity median modified Z-score” value of the first is lower: -0.255 for the first, 0.328 for the second.

Compared with `N#CCSc1nnc(-c2ccc(Br)cc2)n1C1CCCCC1`, `CCC(C)C(=N)C1NC(C(=O)NC(CC(C)C)C(=O)NC(CCC(=O)O)C(=O)NC(C(=O)NCCCCC2NC(=O)C(CC(N)=O)NC(=O)C(CC(=O)O)NC(=O)C(Cc3c[nH]cn3)NC(=O)C(Cc3ccccc3)NC(=O)C(C(C)CC)NC(=O)C(CCCN)NC2=O)C(C)CC)CS1` (configuration not stated) [euspeclibcmpd30] is lower in “Srxn1-GFP intensity median modified Z-score” value: 1.88 for the first, -0.458 for the second.

With `COc1c2ccoc2nc2c(OC)c(OCC(O)C(C)(C)O)ccc12` (configuration not stated) [euspeclibcmpd1658] the “Srxn1-GFP intensity median modified Z-score” value was 26 (active).
`CCN(CC)CCOC(=O)C1(C2CCCCC2)CCCCC1` [euspeclibcmpd90] was tested, and the “Srxn1-GFP intensity median modified Z-score” value was 2.86 (active).
In the case of `COc1cccc(O)c1O` [euspeclibcmpd1624], the “Srxn1-GFP intensity median modified Z-score” value is reported as 10.7 (active).
With `COc1c(O)cccc1O` [euspeclibcmpd1665] the “Srxn1-GFP intensity median modified Z-score” value was 3.35 (active).
In the case of `Oc1c(Cl)cc(Cl)c(Cl)c1Cc1c(O)c(Cl)cc(Cl)c1Cl` [euspeclibcmpd146], the “Srxn1-GFP intensity median modified Z-score” value is reported as 44.1 (active).
With `COC(=O)[C@H]1[C@H]2C[C@@H]3c4[nH]c5cc(OC)ccc5c4CCN3C[C@H]2C[C@@H](OC(=O)c2cc(OC)c(OC)c(OC)c2)[C@@H]1OC` [euspeclibcmpd2385] the “Srxn1-GFP intensity median modified Z-score” value was 6.53 (active).
In the case of `NCCc1ccc(O)c(O)c1` [euspeclibcmpd2286], the “Srxn1-GFP intensity median modified Z-score” value is reported as 9.36 (active).
In the case of `CC(C)CC1NC(=O)C(CCCN)NC(=O)C(C(C)C)NC(=O)C(Cc2ccc(O)cc2)NC(CCC(=O)O)C(=O)NC(CC(N)=O)C(=O)C(Cc2ccccc2)NC(=O)C(Cc2ccccc2)NC(=O)C2CCCN2C(=O)C(Cc2ccccc2)NC1=O` (configuration not stated) [euspeclibcmpd1841], the “Srxn1-GFP intensity median modified Z-score” value is reported as 2.86 (active).
